# Source: PMC8384837, “Expanding the binding specificity for RNA recognition by a PUF domain”
# Target: PUM1 PUF domain R5-GSR (Homo sapiens, UniProt Q14671 828-1176, C1007G;R1008S;Q1011R)
# Assay: yeast three-hybrid, YBZ-1, SC-Leu-His + 0.5 mM 3-AT, 4 days
# Conditions: tags: N-Gal4 AD-HA kept; label: inside an RPR1-promoter hybrid RNA with tandem MS2 sites; ssRNA
# In short: (§1)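 The interaction score is the log change in variant frequency from input to selection. Scores were computed in log2 with a pseudocount of 1 for absent variants, using Illumina sequencing of PCR-amplified repeat regions. The input came from four days on SC-Leu and the selection from four days on SC-Leu-His + 0.5 mM 3-AT. The cells were strain YBZ-1 (LexA–MS2 coat fusion, HIS3 reporter) co-expressing Pumilio-1 PUF domain libraries and matching RNA elements from a centromeric plasmid.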
row,Sequence,binding signal
1,GGCUAGAACUAGUGGAUCCCCCGGCGCCCGGCGGCUCGAGCCCGGGUAAGUGUUAAUAGUCUGCAUGCCGCCGGGCGCCAUGCCUGCAGGUCGACUCUAGAAAACAUG,3.01 log2 enrichment (interaction score)
2,GGCUAGAACUAGUGGAUCCCCCGGCGCCCGGCGGCUCGAGCCCGGGUAAGUGUAAAUAGUCUGCAUGCCGCCGGGCGCCAUGCCUGCAGGUCGACUCUAGAAAACAUG,1.75 log2 enrichment (interaction score)
3,GGCUAGAACUAGUGGAUCCCCCGGCGCCCGGCGGCUCGAGCCCGGGUAAGUGUCAAUAGUCUGCAUGCCGCCGGGCGCCAUGCCUGCAGGUCGACUCUAGAAAACAUG,5.07 log2 enrichment (interaction score)

# Target: PUM1 PUF domain R5-ERF (Homo sapiens, UniProt Q14671 828-1176, C1007E;Q1011F)
# Assay: as above
# Conditions: tags: N-Gal4 AD-HA kept; label: inside an RPR1-promoter hybrid RNA with tandem MS2 sites; ssRNA
# In short: as §1
row,Sequence,binding signal
1,GGCUAGAACUAGUGGAUCCCCCGGCGCCCGGCGGCUCGAGCCCGGGUAAGUGUUAAUAGUCUGCAUGCCGCCGGGCGCCAUGCCUGCAGGUCGACUCUAGAAAACAUG,3.92 log2 enrichment (interaction score)
2,GGCUAGAACUAGUGGAUCCCCCGGCGCCCGGCGGCUCGAGCCCGGGUAAGUGUAAAUAGUCUGCAUGCCGCCGGGCGCCAUGCCUGCAGGUCGACUCUAGAAAACAUG,2.71 log2 enrichment (interaction score)
3,GGCUAGAACUAGUGGAUCCCCCGGCGCCCGGCGGCUCGAGCCCGGGUAAGUGUCAAUAGUCUGCAUGCCGCCGGGCGCCAUGCCUGCAGGUCGACUCUAGAAAACAUG,3.35 log2 enrichment (interaction score)
